Measurements: the supplement of paper PMC9262897, “Low-cost anti-mycobacterial drug discovery using engineered E. coli” (Nature Communications, 2022)
Structures can show the parent of a compound that is named as a salt. ± gives the standard deviation of the averaged measurements.

What was measured:
Test in all cases: growth (OD600 after 10 h); higher = more growth (less inhibition)
[1] = test system: E. coli TESEC Alr+ wild-type control; details: compound 0.1 mM; raw OD600 reference: median of DMSO wells 0.241, cell-free background 0.041
Method: (§1)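 TESEC Mtb Alr E. coli, or the Alr+ wild-type control, in 384-well plates with Prestwick library compounds at 0.1 mM and 1% DMSO, across arabinose induction levels of 1E3 to 1E7 nM. Growth is read as OD600 after 10 h at 37 °C in triplicate biological replicates.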

E. coli TESEC Mtb Alr [2] = details: compound 0.1 mM
Method: as §1

E. coli TESEC Mtb Asd = details: compound 0.1 mM
Method: (§2)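 TESEC E. coli strains in which the native enzyme is deleted and replaced by arabinose-inducible Mtb Asd, DapB, CysH or TrpD, each grown in its selective medium. Strains were screened against the Prestwick library at 0.1 mM and 1% DMSO in 384-well format at low and high arabinose induction. Growth is read as OD600 after 10 h in triplicate.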

E. coli TESEC Mtb DapB = details: compound 0.1 mM
Method: as §2

[3] = test system: E. coli TESEC Alr+ wild-type control; details: compound 0.1 mM; raw OD600 reference: median of DMSO wells 0.49, cell-free background 0.052
Method: (§3)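 TESEC Mtb Alr E. coli (ΔaraC ΔtolC ΔentC Δalr ΔdadX, arabinose-inducible Mtb Alr) or the Alr+ wild-type control strain, grown in defined M9-fructose medium without D-alanine in 96-well plates with Prestwick library compounds at 0.1 mM and 1% DMSO. Low Alr induction is 0.1 µM arabinose and high induction is 10 mM arabinose.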

E. coli TESEC Mtb Alr [4] = details: compound 0.1 mM; remark: listed apart in the source
Method: as §3

[5] = arabinose 1000 nM, raw OD600 reference: median of DMSO wells 0.294, cell-free background 0.041
[6] = arabinose 10000 nM, raw OD600 reference: median of DMSO wells 0.264, cell-free background 0.041
[7] = arabinose 100000 nM, raw OD600 reference: median of DMSO wells 0.201, cell-free background 0.041
[8] = arabinose 1000000 nM, raw OD600 reference: median of DMSO wells 0.193, cell-free background 0.041
[9] = arabinose 10000000 nM, raw OD600 reference: median of DMSO wells 0.146, cell-free background 0.041
[10] = arabinose induction (level): High, raw OD600 reference: median of DMSO wells 0.331, cell-free background 0.041
[11] = arabinose induction (level): Low, raw OD600 reference: median of DMSO wells 0.417, cell-free background 0.041
[12] = arabinose induction (level): High, raw OD600 reference: median of DMSO wells […], cell-free background 0.041
[13] = arabinose induction (level): Low, raw OD600 reference: median of DMSO wells 0.227, cell-free background 0.041
[14] = arabinose 100 nM, raw OD600 reference: median of DMSO wells 0.413, cell-free background 0.052
[15] = arabinose 10000000 nM, raw OD600 reference: median of DMSO wells […], cell-free background 0.052

Row | Structure (SMILES) | growth [1] | growth (E. coli TESEC Mtb Alr [2]; [5]) | growth (E. coli TESEC Mtb Alr [2]; [6]) | growth (E. coli TESEC Mtb Alr [2]; [7]) | growth (E. coli TESEC Mtb Alr [2]; [8]) | growth (E. coli TESEC Mtb Alr [2]; [9]) | growth (E. coli TESEC Mtb Asd; [10]) | growth (E. coli TESEC Mtb Asd; [11]) | growth (E. coli TESEC Mtb DapB; [12]) | growth (E. coli TESEC Mtb DapB; [13]) | growth [3] | growth (E. coli TESEC Mtb Alr [4]; [14]) | growth (E. coli TESEC Mtb Alr [4]; [15])
1 | CC(c1cc2ccccc2s1)N(O)C(N)=O (centres undefined) [Zileuton] | 0.229 ± 0.004 | 0.295 ± 0.021 | 0.254 ± 0.011 | 0.223 ± 0.018 | 0.183 ± 0.0054 | 0.151 ± 0.0028 | 0.338 ± 0.022 | 0.352 ± 0.012 | 0.216 ± 0.029 | 0.216 ± 0.017 | 0.457 ± 0.011 | 0.403 ± 0.0065 | 0.3407 ± 0.00091
2 | CN(C)c1ccc(O)c2c1C[C@H]1C[C@H]3[C@H](N(C)C)C(=O)C(C(N)=O)=C(O)[C@@]3(O)C(=O)C1=C2O [Minocycline hydrochloride] | 0.0402 ± 0.00064 | 0.0422 ± 0.00083 | 0.0402 ± 0.00026 | 0.0426 ± 0.00055 | 0.0397 ± 0.00075 | 0.0426 ± 0.00067 | 0.06847 ± 0.00055 | 0.0692 ± 0.0029 | 0.0606 ± 0.01 | 0.0519 ± 0.0019 | 0.0527 ± 0.00085 | 0.0623 ± 0.0026 | 0.0637 ± 0.0055
3 | CN[C@@H]1[C@@H](O[C@H]2O[C@H](CO)[C@@H](N)[C@H](O)[C@H]2O)OC2C[C@@H](N)[C@@H](O[C@H]3[C@H](O)[C@@H](O)[C@H](N)C[C@@H]3N)OC2[C@@H]1O (some centres undefined) [Apramycin] | 0.0408 ± 0.00099 | 0.045 ± 0.0037 | 0.03913 ± 0.00032 | 0.0442 ± 0.00091 | 0.0395 ± 0.0018 | 0.05653 ± 0.00029 | 0.0487 ± 0.0014 | 0.0476 ± 0.0012 | 0.0527 ± 0.0023 | 0.048 ± 0.0016 | 0.0798 ± 0.0039 | 0.0841 ± 0.008 | 0.133 ± 0.069
4 | C[C@]12CCC(=O)C=C1CC[C@@H]1[C@@H]2[C@@H](O)C[C@@]2(C)[C@H]1CC[C@]2(O)C(=O)CO [Hydrocortisone base] | 0.218 ± 0.012 | 0.265 ± 0.024 | 0.253 ± 0.0038 | 0.173 ± 0.026 | 0.169 ± 0.0059 | 0.137 ± 0.0037 | 0.294 ± 0.076 | 0.307 ± 0.074 | 0.183 ± 0.017 | 0.209 ± 0.047 | 0.578 ± 0.1 | 0.407 ± 0.0089 | 0.302 ± 0.0092
5 | N=C(N=C(N)N)N1CCOCC1 [Moroxidine hydrochloride] | 0.255 ± 0.02 | 0.288 ± 0.017 | 0.2687 ± 0.0004 | 0.225 ± 0.022 | 0.186 ± 0.013 | 0.152 ± 0.0076 | 0.366 ± 0.025 | 0.404 ± 0.032 | 0.203 ± 0.0065 | 0.245 ± 0.053 | 0.454 ± 0.045 | 0.404 ± 0.011 | 0.355 ± 0.033
6 | CNCCC=C1c2ccccc2C=Cc2ccccc21 [Norcyclobenzaprine] | 0.182 ± 0.016 | 0.194 ± 0.022 | 0.254 ± 0.014 | 0.157 ± 0.0048 | 0.0991 ± 0.0027 | 0.111 ± 0.0032 | 0.204 ± 0.045 | 0.238 ± 0.036 | 0.186 ± 0.009 | 0.21 ± 0.0089 | 0.514 ± 0.015 | 0.419 ± 0.011 | 0.212 ± 0.011
7 | CN(C)CC/C=C1/c2ccccc2COc2ccc(CC(=O)O)cc21 [Olopatadine hydrochloride] | 0.2304 ± 0.0017 | 0.281 ± 0.0096 | 0.276 ± 0.0029 | 0.179 ± 0.014 | 0.231 ± 0.013 | 0.126 ± 0.0042 | 0.256 ± 0.056 | 0.328 ± 0.089 | 0.198 ± 0.011 | 0.233 ± 0.015 | 0.589 ± 0.097 | 0.425 ± 0.0062 | 0.361 ± 0.013
8 | CC(C)NCC(O)c1ccc(O)c(O)c1 (single isomer, unassigned; (-)) [(-)-Isoproterenol hydrochloride] | 0.236 ± 0.0036 | 0.289 ± 0.0076 | 0.278 ± 0.015 | 0.184 ± 0.02 | 0.199 ± 0.004 | 0.143 ± 0.0042 | 0.281 ± 0.052 | 0.392 ± 0.03 | 0.191 ± 0.014 | 0.23 ± 0.035 | 0.539 ± 0.066 | 0.4345 ± 0.003 | 0.32 ± 0.02
9 | COc1c2occc2c(OC)c2c(=O)cc(C)oc12 [Khellin] | 0.206 ± 0.0044 | 0.2539 ± 0.0022 | 0.245 ± 0.0065 | 0.189 ± 0.0037 | 0.149 ± 0.0057 | 0.1439 ± 0.00044 | 0.317 ± 0.081 | 0.35 ± 0.016 | 0.182 ± 0.0039 | 0.253 ± 0.1 | 0.418 ± 0.038 | 0.3963 ± 0.0035 | 0.306 ± 0.032
10 | CN1CCC[C@@H]1CCO[C@](C)(c1ccccc1)c1ccc(Cl)cc1 [Clemastine fumarate] | 0.0447 ± 0.00026 | 0.0419 ± 0.00017 | 0.0403 ± 0.0001 | 0.04353 ± 0.00025 | 0.04023 ± 0.00015 | 0.0439 ± 0.0004 | 0.0482 ± 0.0021 | 0.0504 ± 0.0026 | 0.0513 ± 0.00046 | 0.102 ± 0.085 | 0.218 ± 0.29 | 0.421 ± 0.0052 | 0.0923 ± 0.02
11 | CC(=O)O[C@H]1C(=O)[C@@]2(C)[C@H]([C@H](OC(=O)c3ccccc3)[C@]3(O)C[C@H](OC(=O)[C@H](O)[C@@H](NC(=O)c4ccccc4)c4ccccc4)C(C)=C1C3(C)C)[C@]1(OC(C)=O)CO[C@@H]1C[C@@H]2O [Paclitaxel] | 0.23 ± 0.013 | 0.285 ± 0.019 | 0.255 ± 0.024 | 0.222 ± 0.019 | 0.2 ± 0.015 | 0.179 ± 0.018 | 0.34 ± 0.051 | 0.385 ± 0.079 | 0.209 ± 0.006 | 0.279 ± 0.059 | 0.554 ± 0.03 | 0.429 ± 0.014 | 0.336 ± 0.033
12 | CC(C)(C)NC(=O)[C@@H]1CN(Cc2cccnc2)CCN1C[C@@H](O)C[C@@H](Cc1ccccc1)C(=O)N[C@H]1c2ccccc2C[C@H]1O [Indinavir sulfate] | 0.2105 ± 0.00051 | 0.293 ± 0.014 | 0.241 ± 0.0041 | 0.221 ± 0.02 | 0.149 ± 0.0054 | 0.139 ± 0.004 | 0.239 ± 0.05 | 0.403 ± 0.025 | 0.216 ± 0.0067 | 0.286 ± 0.022 | 0.558 ± 0.12 | 0.422 ± 0.014 | 0.281 ± 0.01
13 | NS(=O)(=O)c1cc2c(cc1Cl)NC(C(Cl)Cl)NS2(=O)=O (centres undefined) [Trichlormethiazide] | 0.243 ± 0.0058 | 0.296 ± 0.021 | 0.278 ± 0.0046 | 0.2 ± 0.013 | 0.195 ± 0.015 | 0.139 ± 0.0024 | 0.331 ± 0.037 | 0.448 ± 0.033 | 0.191 ± 0.0022 | 0.246 ± 0.041 | 0.631 ± 0.095 | 0.408 ± 0.0097 | 0.357 ± 0.01
